Hit rate of the full screen: of about 69,000 compounds, about 950 (1.4%) showed an effect of 50% or more. Only a selection was taken, and strong results are over-represented in it overall.

This test has as its system Mycobacterium tuberculosis. Description: Cornell M. t heat shock assay. Note: in the data most compounds retested in dose-response had high values. Type of test: functional, organism-based. Also on record: dose or concentration left out as unconfirmed.
`Cn1ncc2c1CN(Cc1ccccc1F)CC2COCC1CC1.O=C(O)C(F)(F)F.O=C(O)C(F)(F)F` (centres undefined): the “Percent Effect” value amounted to 103.1%.
In the case of `Cc1nc(N2CCCC2)nc2c1CCN(Cc1ccsc1)CC2.O=C(O)C(F)(F)F` it was 100.4%; in that of `CN1CCCN(C(=O)c2cnsn2)c2cc(F)ccc21`, -35.83%; in that of `CSCC[C@@H](CO)Nc1ccc(-c2nc(-c3ccccc3F)no2)cn1`, -33.46%.
With `NC1(c2nc(-c3cccs3)cc(=O)[nH]2)CCCCC1`, the “Percent Effect” value is -38.51%.
For the compound `CC(C)c1nc(C2CCCN2CCc2ccccn2)no1` (centres undefined), the “Percent Effect” value is listed as -39.31%.
In the case of `CC(C)(C)C(=O)NC(c1nccs1)C1CCN(CC2CCCCC2)CC1.Cl` (centres undefined) it was 4.524%; in that of `CC(C)c1nnc2n1CC(CNCc1cccnc1)CC2` (centres undefined), -38.13%.
With `Cc1ccc(N2CCN(C(=O)CN3C[C@@H]4CC[C@H]3C4)CC2=O)cc1`, the “Percent Effect” value is -8.228%.
On to `Cc1nn(C)cc1S(=O)(=O)NCC(c1ccccc1)N1CCCCCC1.Cl` (centres undefined), for which the “Percent Effect” value is listed as -15.55%.
Turning to `CCCC(O)CN1CCC(=O)N(CCOC)Cc2ccccc21` (centres undefined), the “Percent Effect” value is reported as 30.93%.
In the case of `O=C(O)C(F)(F)F.O=C(O)C(F)(F)F.O=C(c1ccco1)N1C[C@@H]2OCCN(CCN3CCCC3)[C@@H]2C1` it was -4.474%.
With `O=C(CO)N1CCC(F)(F)C2(CCN(c3ccccc3)C2)C1.O=C(O)C(F)(F)F` (centres undefined), the “Percent Effect” value was 34.47%.
Take `CNc1nc(C)cc(NCc2cc(C)cc3c(C)c(C)[nH]c23)n1`: the “Percent Effect” value turned out to be 64.43%.
As to `CCCNc1cc(-c2c[nH]nc2C2CCN(C(=O)C3CCC3)C2)ccn1` (centres undefined), the “Percent Effect” value was determined as -8.816%.
Consider `Cc1cccc2nc(CN3CCCC3Cn3cccn3)cn12` (centres undefined), for which the “Percent Effect” value amounted to 71.56%.
Take `O=C(O)C(F)(F)F.O=C(O)C(F)(F)F.c1cncc(-c2ncnc3c2CCN(Cc2cccs2)CC3)c1`: the “Percent Effect” value was -18.81%.
In the case of `CCc1cc(NCCc2cnccn2)n2nc(C)c(C)c2n1` it was 78.14%.
In the case of `Cc1ccsc1CN1C[C@@H]2COC[C@]2(COCC(=O)N(C)C)C1.O=C(O)C(F)(F)F` it was -23.94%; in that of `CCCC(=O)N(CCCN1CCOCC1)c1nc2c(Cl)cccc2s1.Cl`, 25.9%; in that of `Cc1nc2c(c(NCc3nc4ccccc4s3)n1)CCNCC2`, 105.4%.
In the case of `CCc1ccc(CN2CCCCC2c2n[nH]cc2-c2cc(C)no2)cc1.Cl` (centres undefined) it was 16.34%; in that of `Cc1cccc(CN2CC[C@H]3O[C@H](C(=O)Nc4cnccn4)CC[C@H]32)n1.O=C(O)C(F)(F)F.O=C(O)C(F)(F)F`, -10.98%; in that of `CCN1CCn2c(C)cnc2C12CCN(C(=O)COC)CC2.O=C(O)C(F)(F)F.O=C(O)C(F)(F)F`, -13.45%.
For `Cc1ncccc1NC(=O)[C@@H]1CCO[C@@H]2CCN(c3ccccc3)C[C@@H]21.O=C(O)C(F)(F)F.O=C(O)C(F)(F)F`, the “Percent Effect” value was 12.9%.
On to `CC(C)Oc1ccc(CNC(=O)C2CCS(=O)(=O)C2)cn1` (centres undefined), for which the “Percent Effect” value is recorded as -25.56%.
In the case of `O=C(c1cc(-c2ccn(CC3CC3)n2)n2ccccc12)N1CCCO1` it was 3.9%; in that of `c1cn(Cc2ccc(N3CCCN(C4CCCC4)CC3)nc2)cn1`, 1.871%; in that of `COc1cccc(OC)c1CNC(Cc1ccsc1)c1ccc(C)cn1` (centres undefined), 103.5%.

(Values after ChEMBL document CHEMBL3988442, “University of Dundee, Small-Polar-MMV Screening Library” (2021).)
